# In the library only some 19% were active in any assay of this set; here they are far more common.
# DT40 TDP1 no CPT = qHTS for Inhibitors of human tyrosyl-DNA phosphodiesterase 1 (TDP1): qHTS in cells in absence of CPT | AID 686978, 2013 | Potency, µM (doses to about 46.2 µM), without a hit: at the top dose activity change, negative = growth inhibition, actives largely listed as inhibitors | hit rate 15% among 420,000 | DT40 Tdp1-/- hTDP1 cells, no CPT, ATP luminescence, 48 h; also: potency is read from the fitted curve at half-maximal effect; % is scaled to controls: 0 for no effect and ±100 for the full control effect; nearly all actives have a fitted effect of over 55% in size
#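 A cellular qHTS used chicken DT40 cells lacking endogenous Tdp1 but carrying stably transfected human TDP1. Compounds were applied without camptothecin, and cell growth kinetics were judged by ATP-dependent luminescence after ≥48 hr.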
# IL-1B inflam inh = inflammasome signaling inhibition, IL-1 beta readout; THP-1 LPS/ATP IL-1B secretion, AlphaLISA, 16 h; hits give low values; activity change, % at 57.5 µM; hit rate 4.7% among 360,000; in the data active = activity change below about -50%; inconclusive = mostly about -30% to -49%; also: % is scaled to controls: 0 for no effect and ±100 for the full control effect
#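 THP-1 cells pretreated 1 hr with compounds (up to 57.5 uM final), then stimulated with LPS (250 ng/mL final) plus ATP (1.25 mM final); secreted IL-1B measured by AlphaLISA after 16 hr, decreased signal indicating inhibition.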
# HepG2 viability = counter-screen for TGF-b inhibitors: cytotoxicity in HepG2 cells; AID 588856; HepG2 CAGA-GFP viability, ATP luminescence, 18 h; Potency, µM (doses to about 46.1 µM), for inactives: top-dose activity change, negative = cytotoxicity, usual class: cytotoxic; hit rate 0.76% among 410,000; also: potency is read from the fitted curve at half-maximal effect
#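 CellTiter-Glo luminescence gave cytotoxicity after 18 hours at 37 degrees C. The cells were HepG2 CAGA-GFP in 1% FBS DMEM, stimulated with 500 pg/mL TGF-beta after compound addition. %Activity was normalised to no-cell wells (complete cell-killing) and DMSO (no toxicity), and curves were fitted and classified.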
# TGFb inhibitor = TGF-b pathway inhibition; Potency, µM (highest dose often 46.1 µM), for inactives: top-dose activity, negative = inhibition, hits mostly inhibitors; AID 588855; HepG2 CAGA-GFP TGF-b/SMAD3 reporter, GFP fluorescence, 18 h; TGF-beta stimulated, 500 pg/mL final; hit rate 1.2% among 410,000; also: potency is read from the fitted curve at half-maximal effect; % is scaled to controls: 0 for no effect and ±100 for the full control effect; nearly all actives have a fitted effect of over 65% in size
#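 Cell-based qHTS in HEPG2 carrying a CAGA-GFP Smad reporter; compounds added before 500 pg/mL final TGF-beta, 18 h incubation at 37 degrees C, GFP fluorescence quantified per cell by imaging cytometry.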
# TDP1 cell CPT = DT40-hTDP1 cell growth loss with CPT; chicken DT40 Tdp1-/-;hTDP1 cells + 20 nM CPT, ATP luminescence, 48 h; Potency, µM (series often up to 46.2 µM), without a hit: top-dose activity change, negative = growth inhibition, most hits filed as inhibitors; hit rate 12% among 420,000; AID 686979; also: potency is read from the fitted curve at half-maximal effect; % is scaled to controls: 0 for no effect and ±100 for the full control effect; nearly all actives have a fitted effect of over 55% in size
#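 Cell growth measured by CellTiter-Glo luminescence after a minimum 48 h, 37 C compound exposure with 20 nM CPT in Tdp1-knockout DT40 cells stably expressing hTDP1, seeded 400/well; qHTS titration format.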
# TDP1 block = inhibitors of human tyrosyl-DNA phosphodiesterase TDP1; Q9NUW8; recombinant TDP1, AlphaScreen DNA substrate cleavage; Potency, µM (top dose mostly 130 µM), inactives show top-dose activity change, negative = inhibition, usual class: inhibitors; hit rate 0.28% among 350,000; also: potency is read from the fitted curve at half-maximal effect; % is scaled to controls: 0 for no effect and ±100 for the full control effect; nearly all actives have a fitted effect of over 40% in size
# Target sequence (Q9NUW8 whole entry, looked up): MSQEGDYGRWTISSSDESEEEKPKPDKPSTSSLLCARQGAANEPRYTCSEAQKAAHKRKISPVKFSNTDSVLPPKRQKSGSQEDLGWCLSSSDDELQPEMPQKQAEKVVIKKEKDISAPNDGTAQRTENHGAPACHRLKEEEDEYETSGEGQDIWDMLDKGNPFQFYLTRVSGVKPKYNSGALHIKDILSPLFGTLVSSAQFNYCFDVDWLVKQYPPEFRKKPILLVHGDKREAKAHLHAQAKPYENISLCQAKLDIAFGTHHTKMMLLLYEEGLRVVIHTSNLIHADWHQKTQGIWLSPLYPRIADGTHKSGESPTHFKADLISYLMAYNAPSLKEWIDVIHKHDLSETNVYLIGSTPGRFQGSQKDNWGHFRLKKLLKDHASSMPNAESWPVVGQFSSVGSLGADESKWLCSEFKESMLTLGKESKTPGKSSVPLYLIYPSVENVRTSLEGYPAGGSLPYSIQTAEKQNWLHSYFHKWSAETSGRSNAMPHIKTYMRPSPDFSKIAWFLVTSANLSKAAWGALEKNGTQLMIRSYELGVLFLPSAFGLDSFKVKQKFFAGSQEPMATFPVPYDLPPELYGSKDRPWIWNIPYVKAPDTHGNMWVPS
#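 AlphaScreen read-out: signal falls as enzyme removes the 3' tyrosine-FITC from a 5'-biotinylated DNA oligo (15 nM, 5 min, RT). Enzyme was E. coli-made recombinant Tdp1 at 1 nM, exposed to compound for 15 min beforehand; beads 10 ug/ml, 10 min.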
# * hit, by the source's call; ? = inconclusive; . = no result given; [ ] = remark or other dose. Unless noted, calls follow the shape of the dose curve; as a rule, active = well fitted curve in the direction sought with a large enough effect; inconclusive = small, poorly fitted or top-dose-only effect, or another doubt; inactive = no such curve, though single readings can be large; an effect the other way counts as inactive or inconclusive.
SMILES,DT40 TDP1 no CPT,IL-1B inflam inh,HepG2 viability,TGFb inhibitor,TDP1 cell CPT,TDP1 block
Cc1cc(N2CCN(C)CC2)nc2ccc(NC(=S)NCCN3CCc4ccccc4C3)cc12,?,-1,-64%,?,?,3%
O=C(Cc1ccc(NC(=O)N2CCCCc3ccccc32)cc1)NCc1ccccc1Br,23µM*,.,-24%,-22%,?,3%
COc1cccc(NS(=O)(=O)c2ccc3c(c2)CCC(=O)N3)c1,.,.,.,.,.,0%
CCc1ccccc1N(C(C)=O)c1nc(CN=C=S)cs1,?,2,-50%,?,23µM*,-3%
NC(=O)c1ccsc1NC(=O)c1nc(-c2ccccc2)n(-c2ccccc2)n1,?,-52*,-18%,-19%,?,4%
CC(=O)C1CCC2C3CCC4CC(=O)CCC4(C)C3C(C)(O)CC12C (centres undefined),?,17,-5%,21%,-4%,.
COc1ccccc1NC(=O)Cn1c(=O)n(CC(=O)NCc2ccccc2Cl)c(=O)c2sccc21,-4%,.,-16%,5%,-4%,1%
O=C(NCC(=O)N(c1ccccc1F)C(C(=O)NC1CCCC1)c1ccncc1)c1ccco1 (centres undefined),5%,17,-1%,0%,1%,.
N#Cc1sc2nc(N3CCCCC3)c3c(c2c1N)CCCC3,?,-12,-100%,11µM*,-23%,7%
Cc1ccc(-c2nn(-c3ccccc3)cc2NC(=O)c2ccccc2)cc1,21µM*,?,-1%,0%,21µM*,-3%
COc1ccc(CN2CCN(c3ncnc4sc5c(c34)CC(C)CC5)CC2)cc1F (centres undefined),6.5µM*,.,-38%,-15%,15µM*,.
O=C(Nc1ccncc1)Nc1ccc(Br)cc1Cl,?,-94*,-33%,?,21µM*,-1%[56.1 µM]
OCC(CO)(CBr)CBr,.,.,.,.,.,6%
COc1ccc(OC)c(C(Cc2ccnc3ccccc23)Cc2ccnc3ccccc23)c1,13µM*,.,-97%,?,13µM*,.
NC(=O)c1cccc(-c2coc3c(C(=O)NCc4ccccc4)cccc23)c1,18µM*,-22,-18%,?,?,.
CC1(C(=O)Nc2ccc3c(c2)OCO3)CCN1Cc1csc2ccccc12 (centres undefined),?,?,-13%,?,23µM*,.
Cn1nnnc1SCCNCc1cc(Br)ccc1OCc1ccccc1Cl,16µM*,.,-51%,?,23µM*,8%
CC1(C)CC2CC(C)(CN2S(=O)(=O)c2ccc(F)cc2F)C1 (centres undefined),5.8µM*,14,-8%,-24%,?,-13%
CCOC(=O)c1c(C)oc2nc(C)nc(Nc3ccc(C)c(Cl)c3)c12,-12%,.,-15%,-3%,-15%,2%
CCOC(=O)CC(=O)CSc1nc2ccccc2c(=O)n1CCc1ccc(S(N)(=O)=O)cc1,?,.,2%,-10%,?,7%
CCCN(CCC)c1ccc(/C=C/c2ccc3cc(OCC)ccc3n2)cc1,23µM*,3,-1%,5%,?,-1%
CSc1ccc(CCNC(=O)CCc2c(C)nc3ncnn3c2C)cc1,4%,.,-11%,-8%,10%,0%
CC(C)(C)C1CCc2c(sc(NC(=O)c3noc4c3CCCC4)c2C#N)C1 (centres undefined),-6%,.,-21%,1%,-22%,-5%
CN(C)c1oc(-c2ccccc2)nc1C#N,-15%,-13,-5%,-21%,-1%,0%
CCOC(=O)c1ccc(S(=O)(=O)NCCNCc2ccccc2)cc1,?,-76*,-15%,-4%,?,0%

# Bioassay records (PubChem)
